# Reference: PubChem BioAssay (EPA / NIEHS)
# Results filed as inconclusive are left out. Active and inactive are the calls of the source. How the source made its calls: active means hit-call score of the fitted dose curve at least 0.9, where 1 is the maximum; inconclusive means response in the unintended direction; inactive means score below 0.9.
# Columns and labels:
# [1] = target: human Matrix Metalloproteinase-1 (MMP1), MMP1 (gene 4312) (UniProt P03956); assay: NVS_ENZ_hMMP1: NovaScreen (NVS) Enzymatic Assay for human Matrix Metalloproteinase-1 (MMP1) (AID 2283181)
# Outline: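 Human MMP1 enzyme activity measured by fluorescence 1 h after dosing, cell-free, with a specific substrate. Screened in duplicate at 25 uM; hits (e.g. 30% inhibition) run in concentration-response up to 50 uM; loss of signal versus DMSO.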
# [2] = target: rat Monoamine Oxidase, MAO-B, Central (MAOBC), Maob (gene 25750) (UniProt P19643); assay: NVS_ENZ_rMAOBC: NovaScreen (NVS) Enzymatic Assay for rat Monoamine Oxidase, MAO-B, Central (MAOBC) (AID 2283238)
# Outline: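 MAO-B activity in rat brain tissue preparation, cell-free, measured radiometrically by scintillation counting 1.17 h after dosing. Screened in duplicate at 25 uM; actives then in concentration-response up to 50 uM. Loss of signal versus DMSO scored.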
# [3] = target: human Phosphatase and Tensin Homolog (PTEN), PTEN (gene 5728) (UniProt P60484); assay: NVS_ENZ_hPTEN: NovaScreen (NVS) Enzymatic Assay for human Phosphatase and Tensin Homolog (PTEN) (AID 2283203)
# Outline: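 Cell-free recombinant human PTEN with fluorescent substrate; product separated by electrophoretic mobility shift and read by fluorescence 1 h after dosing. Primary screen in duplicate at 25 uM, actives followed in concentration series versus DMSO.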
# PPP2CA (gene 5515) = PPP2CA (gene 5515) (UniProt P67775); assay: NVS_ENZ_hPPP2CA: NovaScreen (NVS) Enzymatic Assay for human Protein Phosphatase 2 Aatalytic subunit Alpha (PPP2CA) (AID 2283199)
# Chain of PPP2CA (gene 5515) (P67775 whole entry, looked up): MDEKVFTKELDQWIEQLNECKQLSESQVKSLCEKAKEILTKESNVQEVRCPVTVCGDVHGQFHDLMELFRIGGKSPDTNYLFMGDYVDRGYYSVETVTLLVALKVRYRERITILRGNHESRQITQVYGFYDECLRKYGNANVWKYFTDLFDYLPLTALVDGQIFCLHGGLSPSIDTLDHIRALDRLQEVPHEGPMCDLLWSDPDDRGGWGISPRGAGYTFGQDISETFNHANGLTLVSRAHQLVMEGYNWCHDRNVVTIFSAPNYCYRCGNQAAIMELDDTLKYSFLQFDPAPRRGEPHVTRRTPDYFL
# Outline: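 Recombinant human PPP2CA with fluorescent substrate; product separated from substrate by electrophoretic mobility shift, read 1.33 h after dosing. Duplicate single-point at 25 uM, then singleton concentration-response up to 50 uM; loss of signal versus DMSO.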
# [4] = target: human Raf-1 Proto-Oncogene, serine/threonine Kinase (RAF1), RAF1 (gene 5894) (UniProt P04049); assay: NVS_ENZ_hRAF1: NovaScreen (NVS) Enzymatic Assay for human Raf-1 Proto-Oncogene, serine/threonine Kinase (RAF1) (AID 2283216)
# Chain of human Raf-1 Proto-Oncogene, serine/threonine Kinase (RAF1), RAF1 (gene 5894) (P04049 whole entry, looked up): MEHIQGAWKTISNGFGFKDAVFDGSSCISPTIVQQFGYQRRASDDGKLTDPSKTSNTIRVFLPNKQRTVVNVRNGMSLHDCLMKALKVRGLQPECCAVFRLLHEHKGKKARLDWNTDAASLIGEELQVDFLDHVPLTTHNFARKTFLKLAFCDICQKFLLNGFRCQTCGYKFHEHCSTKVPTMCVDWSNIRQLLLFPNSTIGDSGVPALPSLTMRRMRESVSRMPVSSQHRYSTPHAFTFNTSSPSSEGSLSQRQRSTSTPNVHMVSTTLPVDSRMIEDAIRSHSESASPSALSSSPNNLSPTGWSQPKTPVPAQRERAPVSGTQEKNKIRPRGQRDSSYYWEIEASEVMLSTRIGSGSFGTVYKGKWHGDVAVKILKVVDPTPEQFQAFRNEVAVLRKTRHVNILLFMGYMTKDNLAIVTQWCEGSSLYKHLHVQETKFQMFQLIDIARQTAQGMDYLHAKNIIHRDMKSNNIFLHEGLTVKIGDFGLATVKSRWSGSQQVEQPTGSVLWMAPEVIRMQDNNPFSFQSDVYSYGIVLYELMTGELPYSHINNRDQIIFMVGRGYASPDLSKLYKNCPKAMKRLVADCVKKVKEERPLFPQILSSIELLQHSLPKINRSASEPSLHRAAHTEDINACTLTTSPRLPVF
# Outline: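 Cell-free recombinant kinase with specific fluorescent substrate, product separated by electrophoretic mobility shift; read 1 h after dosing. Primary screen at 25 uM in duplicate; hits then run in concentration-response up to 50 uM, fitted as loss of signal versus DMSO.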
# [5] = target: human Tyrosine Protein Kinase Receptor Tie-2 (Tie2), TEK (gene 7010) (UniProt Q02763); assay: NVS_ENZ_hTie2: NovaScreen (NVS) Enzymatic Assay for human Tyrosine Protein Kinase Receptor Tie-2 (Tie2) (AID 2283225)
# Chain of human Tyrosine Protein Kinase Receptor Tie-2 (Tie2), TEK (gene 7010) (Q02763 whole entry, looked up): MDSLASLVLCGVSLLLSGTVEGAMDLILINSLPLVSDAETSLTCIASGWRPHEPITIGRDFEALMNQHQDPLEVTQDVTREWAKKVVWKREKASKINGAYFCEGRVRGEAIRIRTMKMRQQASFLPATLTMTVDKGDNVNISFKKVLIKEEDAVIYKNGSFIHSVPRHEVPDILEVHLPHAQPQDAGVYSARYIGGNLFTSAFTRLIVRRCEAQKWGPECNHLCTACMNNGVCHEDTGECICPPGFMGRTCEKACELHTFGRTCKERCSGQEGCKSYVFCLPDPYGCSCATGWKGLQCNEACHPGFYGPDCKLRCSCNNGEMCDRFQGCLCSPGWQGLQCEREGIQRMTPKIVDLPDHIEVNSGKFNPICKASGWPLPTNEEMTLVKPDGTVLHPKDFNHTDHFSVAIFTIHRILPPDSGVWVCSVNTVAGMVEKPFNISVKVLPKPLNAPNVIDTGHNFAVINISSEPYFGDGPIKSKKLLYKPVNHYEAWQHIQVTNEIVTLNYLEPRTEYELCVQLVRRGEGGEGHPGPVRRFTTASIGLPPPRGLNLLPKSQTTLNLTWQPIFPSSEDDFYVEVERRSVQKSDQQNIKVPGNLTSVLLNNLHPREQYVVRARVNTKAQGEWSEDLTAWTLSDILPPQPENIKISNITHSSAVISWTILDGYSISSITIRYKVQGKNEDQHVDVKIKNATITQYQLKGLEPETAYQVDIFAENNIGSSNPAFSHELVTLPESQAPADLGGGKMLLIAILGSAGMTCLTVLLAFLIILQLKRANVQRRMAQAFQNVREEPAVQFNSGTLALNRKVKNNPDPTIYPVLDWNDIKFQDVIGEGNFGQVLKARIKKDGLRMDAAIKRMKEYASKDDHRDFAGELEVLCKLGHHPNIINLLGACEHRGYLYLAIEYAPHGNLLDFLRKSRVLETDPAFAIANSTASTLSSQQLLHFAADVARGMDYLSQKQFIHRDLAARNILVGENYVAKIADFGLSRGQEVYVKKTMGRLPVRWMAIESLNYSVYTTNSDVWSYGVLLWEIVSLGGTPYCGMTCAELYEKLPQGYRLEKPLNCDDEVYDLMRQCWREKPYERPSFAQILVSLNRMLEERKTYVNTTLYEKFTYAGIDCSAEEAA
# Outline: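 Recombinant human Tie2 kinase activity was read cell-free by fluorescence with electrophoretic mobility shift, 1 hour after dosing. The screen used 25 uM in duplicate, then concentration-response up to 50 uM. Signal loss was scored against DMSO.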
# [6] = target: rat Acetylcholinesterase (AChE), Ache (gene 83817) (UniProt P37136); assay: NVS_ENZ_rAChE: NovaScreen (NVS) Enzymatic Assay for rat Acetylcholinesterase (AChE) (AID 2283233)
# Chain of rat Acetylcholinesterase (AChE), Ache (gene 83817) (P37136 whole entry, looked up): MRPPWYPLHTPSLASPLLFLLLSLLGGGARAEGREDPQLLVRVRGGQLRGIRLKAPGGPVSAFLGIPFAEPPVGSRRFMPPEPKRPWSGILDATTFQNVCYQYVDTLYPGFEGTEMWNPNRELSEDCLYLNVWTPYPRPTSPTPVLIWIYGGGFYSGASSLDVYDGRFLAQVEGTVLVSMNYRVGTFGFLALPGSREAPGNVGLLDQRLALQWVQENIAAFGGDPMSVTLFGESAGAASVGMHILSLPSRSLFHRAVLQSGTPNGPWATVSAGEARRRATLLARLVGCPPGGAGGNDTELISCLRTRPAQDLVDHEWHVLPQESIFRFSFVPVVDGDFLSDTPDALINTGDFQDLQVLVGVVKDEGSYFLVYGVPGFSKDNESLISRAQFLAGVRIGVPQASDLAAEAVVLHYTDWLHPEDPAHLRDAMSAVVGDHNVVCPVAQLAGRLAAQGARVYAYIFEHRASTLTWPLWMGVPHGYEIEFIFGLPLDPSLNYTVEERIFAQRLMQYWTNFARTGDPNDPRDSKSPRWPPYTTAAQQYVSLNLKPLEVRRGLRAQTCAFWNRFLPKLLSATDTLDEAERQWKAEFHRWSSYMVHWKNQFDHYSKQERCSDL
# Outline: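 Rat brain membrane acetylcholinesterase activity measured colorimetrically 0.33 h after compound addition, loss of signal relative to DMSO. Primary screen in duplicate at 25 uM; actives re-run as concentration-response with 50 uM top concentration.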
# [7] = system: rat Monoamine Oxidase, MAO-A, Peripheral (MAOAP), gene 29253; assay: NVS_ENZ_rMAOAP: NovaScreen (NVS) Enzymatic Assay for rat Monoamine Oxidase, MAO-A, Peripheral (MAOAP) (AID 2283237)
# Outline: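 Rat liver mitochondrial membranes served as the MAO-A source, with enzyme activity measured by radiometric scintillation counting 1.17 hours after dosing. Loss of signal was fitted against DMSO; primary screen used 25 uM in duplicate, follow-up used concentration series.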
# [8] = target: bovine Gamma-Aminobutyric Acid Type A Receptor BDZ, alpha 1 site (GABARa1), GABRA1 (gene 780973) (UniProt P08219); assay: NVS_LGIC_bGABARa1: NovaScreen (NVS) Ligand-Gated Ion Channel Assay for bovine Gamma-Aminobutyric Acid Type A Receptor BDZ, alpha 1 site (GABARa1) (AID 2283321)
# Chain of bovine Gamma-Aminobutyric Acid Type A Receptor BDZ, alpha 1 site (GABARa1), GABRA1 (gene 780973) (P08219 whole entry, looked up): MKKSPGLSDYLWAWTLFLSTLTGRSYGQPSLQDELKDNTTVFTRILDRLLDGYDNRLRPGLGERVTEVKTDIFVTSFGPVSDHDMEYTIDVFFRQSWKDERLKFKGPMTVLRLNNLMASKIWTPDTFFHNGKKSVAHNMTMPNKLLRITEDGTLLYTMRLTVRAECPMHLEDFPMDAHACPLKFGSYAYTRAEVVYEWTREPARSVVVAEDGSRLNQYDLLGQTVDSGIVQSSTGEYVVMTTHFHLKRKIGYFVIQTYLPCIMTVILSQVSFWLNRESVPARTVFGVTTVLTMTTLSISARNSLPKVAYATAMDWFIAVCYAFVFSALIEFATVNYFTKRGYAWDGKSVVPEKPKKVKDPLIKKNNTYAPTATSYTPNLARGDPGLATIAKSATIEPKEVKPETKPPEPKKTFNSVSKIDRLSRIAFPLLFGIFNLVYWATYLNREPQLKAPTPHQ
# Outline: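 Radioligand competition binding on bovine cortical membranes, 0.75 h, filter-based scintillation counting. Primary single concentration 25 uM in duplicate; actives rerun in concentration-response to 50 uM max. Loss of signal fitted versus DMSO.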
# [9] = target: Norway rat Vesicular Monoamine Transporter (VMAT2), neurotransmitter transporter, Slc18a2 (gene 25549) (UniProt Q01827); assay: NVS_TR_rVMAT2: NovaScreen (NVS) Transporter Assay for Norway rat Vesicular Monoamine Transporter (VMAT2), neurotransmitter transporter (AID 2283376);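 further: actives lower the bound radioligand signal below the DMSO level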
# Outline: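 Radioligand displacement binding on rat forebrain tissue preparation, filter-based scintillation read-out 1 hour after dosing. Primary screen in duplicate at 25 uM, then concentration series for actives; loss of signal versus DMSO.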
# [10] = TOX21_TRB_BLA_Agonist_Followup_viability: Viability Assessment in the Tox21 Thyroid Hormone Receptor beta Agonism Beta-lactamase (BLA) Follow-Up Assay (AID 2283956)
# Outline: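 TRb-bla HEK293T cells (GAL4-DBD/human TRb LBD) in 2% charcoal-stripped FBS medium were exposed 18 h at 37C to 11 concentrations in triplicate. CellTiter-Glo ATP luminescence was read after 30 min at room temperature, with bidirectional fitting against DMSO.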
# [11] = target: human Protein Tyrosine Phosphatase Receptor Type C (PTPRC), PTPRC (gene 5788) (UniProt P08575); assay: NVS_ENZ_hPTPRC: NovaScreen (NVS) Enzymatic Assay for human Protein Tyrosine Phosphatase Receptor Type C (PTPRC) (AID 2283212)
# Chain of human Protein Tyrosine Phosphatase Receptor Type C (PTPRC), PTPRC (gene 5788) (P08575 whole entry, looked up): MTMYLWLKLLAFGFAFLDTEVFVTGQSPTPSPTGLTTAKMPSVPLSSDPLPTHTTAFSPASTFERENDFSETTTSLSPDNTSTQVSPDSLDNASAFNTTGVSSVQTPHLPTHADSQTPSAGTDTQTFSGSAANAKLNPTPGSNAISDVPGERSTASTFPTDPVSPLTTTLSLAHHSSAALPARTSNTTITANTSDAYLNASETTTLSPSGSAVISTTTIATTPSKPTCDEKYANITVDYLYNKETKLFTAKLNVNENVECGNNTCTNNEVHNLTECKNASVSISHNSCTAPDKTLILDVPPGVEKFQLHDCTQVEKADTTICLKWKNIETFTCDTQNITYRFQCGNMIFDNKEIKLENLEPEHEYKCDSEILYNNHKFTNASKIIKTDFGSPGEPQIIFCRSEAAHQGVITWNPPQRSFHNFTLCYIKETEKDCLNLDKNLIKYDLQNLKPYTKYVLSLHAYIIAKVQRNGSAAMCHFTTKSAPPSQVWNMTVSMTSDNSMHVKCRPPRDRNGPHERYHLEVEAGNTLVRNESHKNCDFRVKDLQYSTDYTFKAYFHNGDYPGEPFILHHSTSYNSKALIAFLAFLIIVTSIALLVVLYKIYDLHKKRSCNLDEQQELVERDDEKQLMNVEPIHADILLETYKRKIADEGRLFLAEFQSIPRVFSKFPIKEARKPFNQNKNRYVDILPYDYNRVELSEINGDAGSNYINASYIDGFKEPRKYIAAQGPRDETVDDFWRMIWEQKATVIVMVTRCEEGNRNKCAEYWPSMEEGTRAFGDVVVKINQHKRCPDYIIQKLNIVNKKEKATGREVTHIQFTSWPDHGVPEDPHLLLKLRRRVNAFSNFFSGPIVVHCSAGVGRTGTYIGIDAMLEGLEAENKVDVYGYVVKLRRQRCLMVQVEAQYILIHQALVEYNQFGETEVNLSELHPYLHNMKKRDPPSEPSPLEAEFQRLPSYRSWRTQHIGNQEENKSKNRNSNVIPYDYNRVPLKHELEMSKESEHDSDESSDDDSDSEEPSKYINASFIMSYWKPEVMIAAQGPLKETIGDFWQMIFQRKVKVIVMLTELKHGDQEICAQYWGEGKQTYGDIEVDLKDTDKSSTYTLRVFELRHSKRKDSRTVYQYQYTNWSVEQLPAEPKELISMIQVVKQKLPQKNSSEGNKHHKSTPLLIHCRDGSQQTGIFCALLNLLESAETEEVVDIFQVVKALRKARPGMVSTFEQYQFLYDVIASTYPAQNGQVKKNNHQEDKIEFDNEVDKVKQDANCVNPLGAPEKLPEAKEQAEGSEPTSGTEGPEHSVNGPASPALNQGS
# Outline: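 Yeast-extracted human PTPRC used in a cell-free colorimetric enzyme activity read-out, 1 h after dosing. Primary screen in duplicate at 25 uM; actives rerun in concentration-response up to 50 uM, DMSO as baseline.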
# [12] = target: rat Monoamine Oxidase, MAO-B, Peripheral (MAOBP), Maob (gene 25750) (UniProt P19643); assay: NVS_ENZ_rMAOBP: NovaScreen (NVS) Enzymatic Assay for rat Monoamine Oxidase, MAO-B, Peripheral (MAOBP) (AID 2283242)
# Chain of rat Monoamine Oxidase, MAO-B, Peripheral (MAOBP), Maob (gene 25750) (P19643 whole entry, looked up): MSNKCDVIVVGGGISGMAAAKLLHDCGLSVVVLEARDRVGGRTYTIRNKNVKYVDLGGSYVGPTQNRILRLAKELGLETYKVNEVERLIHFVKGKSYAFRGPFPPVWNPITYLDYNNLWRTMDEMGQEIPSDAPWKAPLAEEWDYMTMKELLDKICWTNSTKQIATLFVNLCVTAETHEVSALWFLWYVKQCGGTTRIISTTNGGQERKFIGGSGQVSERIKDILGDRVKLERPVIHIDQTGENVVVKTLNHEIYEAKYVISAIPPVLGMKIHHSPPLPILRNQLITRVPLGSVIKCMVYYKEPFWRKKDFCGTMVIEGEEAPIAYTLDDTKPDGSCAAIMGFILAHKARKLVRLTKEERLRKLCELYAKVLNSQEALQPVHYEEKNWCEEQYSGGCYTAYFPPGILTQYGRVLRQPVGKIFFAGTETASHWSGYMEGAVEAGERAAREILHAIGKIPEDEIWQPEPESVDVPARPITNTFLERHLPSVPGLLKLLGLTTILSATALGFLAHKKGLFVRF
# [13] = target: rat Adenylate Cyclase, Forskolin Stimulated, Adcy5 (gene 64532) (UniProt Q04400); assay: NVS_ENZ_rACFSKBinding: NovaScreen (NVS) Enzymatic Assay for rat Adenylate Cyclase, Forskolin Stimulated (AID 2283232)
# Outline: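 Rat forebrain membrane preparation, cell-free, read 1 h after dosing by filter-based scintillation counting. Primary screen in duplicate at 25 uM; actives (e.g. ≥30% inhibition) rerun in concentration-response up to 50 uM; fit versus DMSO.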
# [14] = target: rat Corticotropin Releasing Factor Receptor (CRF), Crhr1 (gene 58959) (UniProt P35353); assay: NVS_GPCR_rCRF: NovaScreen (NVS) G Protein-Coupled Receptor Assay for rat Corticotropin Releasing Factor Receptor (CRF) (AID 2283300)
# Outline: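 Rat cortical membranes used as receptor source in a radioligand competitive displacement binding assay; scintillation read 2 h after dosing. Primary screen run in duplicate at 25 uM; loss of signal versus DMSO baseline indicates binding.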
# [15] = target: human Neonicotinoid receptor (NNR), CHRNA2 (gene 1135) (UniProt Q15822); assay: NVS_LGIC_hNNR_NBungSens: NovaScreen (NVS) Ligand-Gated Ion Channel Assay for human Neonicotinoid receptor (NNR) (AID 2283313)
# Outline: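 Radioligand displacement on human neuroblastoma membranes, 2 h, filter-based scintillation counting. Primary screen in duplicate at 25 uM; chemicals passing threshold (e.g. 30% inhibition) run singleton concentration-response to 50 uM; loss of binding fitted versus DMSO.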
# [16] = target: Voltage-dependent N-type calcium channel subunit alpha-1B (Rattus norvegicus) (UniProt Q02294); assay: NVS_IC_rCaChN: NovaScreen (NVS) Ion Channel Assay for rat Calcium Channel, Type N (CaChN) (AID 2283317)
smiles,measurement,setting,value
O=C(O)c1cccnc1,outcome,[1],inactive
same,outcome,[2],inactive
O=C=Nc1cccc2c(N=C=O)cccc12,outcome,[3],inactive
CC(=O)CC(c1ccccc1)c1c(O)c2ccccc2oc1=O (centres undefined),outcome,PPP2CA (gene 5515),inactive
Cc1ccc2ncccc2c1,outcome,[4],inactive
same,outcome,[5],inactive
O=C1OC2(c3cc(Br)c(O)c(Br)c3Oc3c2cc(Br)c(O)c3Br)c2c(Cl)c(Cl)c(Cl)c(Cl)c21,AC50,[6],2.75 µM (active)
O=C(O)CC(O)C(=O)O (centres undefined),outcome,[7],inactive
COc1nc(C)nc(NC(=O)NS(=O)(=O)c2ccccc2OCCCl)n1,outcome,[8],inactive
Nc1ccc(S(=O)(=O)Nc2nccs2)cc1,outcome,[9],inactive
same,outcome,[10],inactive
CC(C)C(=O)Nc1ccc([N+](=O)[O-])c(C(F)(F)F)c1,AC50,[7],10.4 µM (active)
CC(C)c1ccc(C(=O)N=C(N)N)cc1S(C)(=O)=O,outcome,[5],inactive
CCCC[C@H]1CN(CC2CCOCC2)C(=O)OC12CCN(C1(C)CCN(C(=O)c3c(C)ncnc3C)CC1)CC2,outcome,[11],inactive
same,outcome,[12],inactive
O=c1[nH]sc2ccccc12,AC50,[13],16.2 µM (active)
same,AC50,[12],19.2 µM (active)
same,AC50,[14],17 µM (active)
CCn1nc(C)c2c1C(=O)NCC(c1ccc(O)cc1)=N2,outcome,[6],inactive
same,AC50,[7],5.25 µM (active)
same,outcome,[8],inactive
CCCOC(=O)NCCCN(C)C,outcome,[7],inactive
same,AC50,[15],7.3 µM (active)
CCCC(=O)OCCC(C)C,outcome,[6],inactive
same,outcome,[16],inactive
COc1ccc(/C=C/S(=O)(=O)NC(=O)c2ccc(C)cc2Cl)cc1,outcome,[4],inactive
same,outcome,[5],inactive
NC(=O)Cn1c(=O)cc(CCN2CCN(c3nccc4sccc34)CC2)c2ccc(F)cc21,outcome,[6],inactive
same,AC50,[8],4.48 µM (active)
Nc1nc2ncc(CNc3ccc(C(=O)N[C@@H](CCC(=O)O)C(=O)O)cc3)nc2c(=O)[nH]1,AC50,[11],15.8 µM (active)
CC(=O)OCCC(C)C,outcome,[5],inactive
same,outcome,[16],inactive
CCCN(CCC)c1c([N+](=O)[O-])cc(C(F)(F)F)c(N)c1[N+](=O)[O-],outcome,[5],inactive
same,outcome,[7],inactive
